Screening results from PubChem.
ERb SRC1 inh: ER-beta (human) coactivator binding inhibition | Q92731 | TR-FRET ER-beta LBD / SRC1-Cy5 peptide binding; receptor agonist-loaded with 1 µM estradiol | inhibition, % at 25.6 µM | 1.3% of 86,000 active | AID 633;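 active = compounds whose percent inhibition of the receptor-coactivator binding signal exceeds about 50% in the single-dose screen, limit read from the data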;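 also: 0% = receptor plus peptide wells without compound and 100% = peptide-only wells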
Target sequence (Q92731 whole entry, looked up, the tested form may be a part): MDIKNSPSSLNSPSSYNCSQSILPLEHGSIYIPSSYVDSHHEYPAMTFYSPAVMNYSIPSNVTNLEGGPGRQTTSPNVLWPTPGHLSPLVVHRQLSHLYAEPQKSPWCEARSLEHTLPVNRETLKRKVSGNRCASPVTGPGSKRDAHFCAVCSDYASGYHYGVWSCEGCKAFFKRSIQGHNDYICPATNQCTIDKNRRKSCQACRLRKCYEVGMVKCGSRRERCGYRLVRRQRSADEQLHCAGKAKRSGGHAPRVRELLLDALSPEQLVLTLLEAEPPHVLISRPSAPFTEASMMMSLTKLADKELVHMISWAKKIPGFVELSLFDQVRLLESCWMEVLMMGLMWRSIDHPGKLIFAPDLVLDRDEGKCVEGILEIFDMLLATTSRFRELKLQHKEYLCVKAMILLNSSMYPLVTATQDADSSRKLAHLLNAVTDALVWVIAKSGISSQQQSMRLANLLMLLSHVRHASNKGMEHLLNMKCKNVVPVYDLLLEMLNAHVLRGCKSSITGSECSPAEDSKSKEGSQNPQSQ
FAK inh: inhibitors of human focal adhesion kinase | Q05397 | biochemical FAK kinase activity assay | inhibition, %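 (tested at 7 µM)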 | 0.84% of 97,000 active | AID 727; in the data active = inhibition above about 19%;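 also: 0% = DMSO and 100% = reference compound high control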
ERa coact inh: blocks coactivator binding to human estrogen receptor alpha; P03372; TR-FRET ER-alpha LBD / SRC-1 peptide, estradiol-bound; inhibition, % at 25.6 µM; 1.7% of 86,000 active; in the data active = inhibition above about 50%;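 also: 0% = receptor plus peptide control and 100% = peptide only without receptor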
Smad3 inh: Smad3 (human) transcription factor binding inhibition; P84022; TR-FRET Smad3/Dy647-FoxH1 peptide binding, europium anti-His; inhibition, % at 25 µM; 0.29% of 88,000 active;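 active = compounds that reduce the energy-transfer binding signal between the protein and its labelled peptide by more than half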;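 also: 0% = Smad3 plus labelled peptide maximal FRET and 100% = peptide-only background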
ERa SRC1 pot: enhances coactivator binding to human estrogen receptor alpha. TR-FRET ERalpha-LBD/SRC-Cy5 coactivator binding, 2 h; 100 = basal binding, no effect. P03372. AID 639. 1.3% of 86,000 active. coactivator binding (% of control), % at 25.6 µM; in the data active = activity above about 200%;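 also: binding measured in presence of low estradiol as agonist stimulus; 0% = peptide alone without receptor and 100% = receptor with peptide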
An asterisk follows results filed as active; . = no result given; [ ] = another dose, or the depositor's remark. A selection: hits, their analogues and other compounds. The true share with any hit is near 3.3%.

SMILES | ERb SRC1 inh | FAK inh | ERa coact inh | Smad3 inh | ERa SRC1 pot
Cn1nc(CC(=O)Nc2ncc(Br)s2)c2ccccc2c1=O | 50.2* | 8.6 | 35.8 | 17.7 | 87.8
Cc1oc(-c2ccc(F)cc2)cc1-c1nn2c(-c3ccco3)nnc2s1 | 51.0*[fluorescence artefact?] | 6.8 | 81.9*[fluorescence artefact?] | -3.0 | 83.5
O=C(Nc1cccc(-c2cn3cccnc3n2)c1)c1ccc2c(c1)OCO2 | 10.2 | 10.2 | 60.5* | -9.5 | 116.1
O=C(CS(=O)(=O)c1cn(Cc2ccccc2Cl)c2ccccc12)N1CCOCC1 | 0.6 | -1.9 | -3.4 | -13.1 | 89.5
COc1ccc2nc(SCC(=O)Nc3ccc(S(=O)(=O)N4CCCC4)cc3)c(C#N)cc2c1 | 40.1 | -6.5 | 19.2 | 10.9 | 508.7*[fluorescence artefact?]
COc1cccc(/C=N/n2c(SC)nnc2-c2ccccc2)c1O | 68.0*[fluorescence artefact?] | -9.6 | 16.0 | 1.3 | 89.5
COc1cccc2cc(C(C)=O)c(=O)oc12 | -11.3 | 2.3 | -17.3 | 4.6 | 108.5
CCNc1ccc(Br)cc(C(=O)/C=C/c2ccc3c(c2)OCO3)c1=O | . | 8.6 | . | . | .
CC1(C)[C@@H]2CC[C@@]1(CS(=O)(=O)Nc1ccccc1)C(=O)C2 | . | . | . | -15.4 | .
CCOC(=O)C1=C(N)n2c(s/c(=C\c3cccnc3)c2=O)=C(C(=O)OC)C1c1cccnc1 (stereo not given) | 19.2 | 3.6 | 72.4*[fluorescence artefact?] | 38.2 | 266.4*[fluorescence artefact?]
CCCCNC(=O)c1sc2ncnc(N3CCc4ccccc4C3)c2c1C | 2.7 | 13.6 | -3.5 | 12.3 | 131.7
CC(CCc1nc2ccccc2s1)(c1ccc(O)cc1)c1ccc(O)cc1 | . | . | . | 0.2 | .
COc1ccc(S(=O)(=O)Nc2ccc(O)c(Sc3ncn[nH]3)c2)cc1 | 25.8 | -0.3 | 9.3 | 18.6 | 80.4
COc1ccc(/C=N/NC(=O)c2[nH]ncc2Br)c(OC)c1 | . | 16.2 | . | . | .
O=C(CS(=O)(=O)c1cn(Cc2ccc(Cl)cc2)c2ccccc12)N1CCCC1 | 50.7*[fluorescence artefact?] | 1.2 | 11.9 | -8.3 | 86.1
O=C(O)/C=C/C=C/c1ccc2c(c1)OCO2 | . | . | . | -7.8 | .
CC1(C)Cc2c(C#N)c(SCC(=O)c3ccccc3)nc(N3CCOCC3)c2CO1 | 0.0 | 4.4 | 7.0 | 11.2 | 246.0*[fluorescence artefact?]
CCOc1ccc(/C=c2\sc3nc(-c4ccco4)nn3c2=O)cc1OCC | 24.9 | 8.4 | 55.4* | 12.4 | 101.5
O=CN1CCN(C[C@H](O)CN2CCCCC2)CC1 | . | . | . | 7.9 | .
COc1ccc(Cl)cc1-c1nc(-c2ccc(Br)o2)no1 | 47.5 | -1.4 | 58.7*[fluorescence artefact?] | -20.0 | 277.0*[fluorescence artefact?]
CCC(CC)C(=O)NCc1ccc2c(c1)cc(C)n2C | . | 2.1 | . | . | .
COc1ccc(NC(=O)Nc2ccc(OC)cc2)cc1 | 6.5 | 0.0 | -1.1 | 7.9 | 107.3
Cc1ccc2oc(=O)c3cc(C(=O)NCc4ccco4)sc3c2c1 | 53.9*[fluorescence artefact?] | 1.7 | 67.5*[fluorescence artefact?] | -17.3 | 112.5
C[C@H](OP(=O)(O)O)[C@H](N)C(=O)O | . | . | . | 2.8 | .
O=C(O)[C@@H](O)c1ccc(F)cc1 | . | . | . | 2.3 | .
SMILES | ERb SRC1 inh | FAK inh | ERa coact inh | Smad3 inh | ERa SRC1 pot
O=C(O)/C=C/C(=O)Nc1ncn[nH]1 | . | . | . | -11.5 | .
Cc1cc2cc(CNC(=O)Nc3ccccc3)ccc2n1C | 17.3 | -6.4 | 11.2 | 6.6 | 222.0*[fluorescence artefact?]
O=C(CCc1ccccc1)Nc1ccc(N2CCOCC2)c(Cl)c1 | 12.4 | 1.0 | 4.1 | 1.6 | 94.8
Nc1ccn([C@H]2O[C@@H](COP(=O)(O)O)[C@H](O)[C@H]2O)c(=O)n1 | . | . | . | 78.7* | .
CCCCc1cc2c(c(NC(C)=O)n1)c(=O)oc1ccccc12 | 15.6 | 2.4 | 27.6 | -5.1 | 269.9*[fluorescence artefact?]
CCOc1cccc(SCc2noc(C(=O)NCC3CCCO3)c2C(=O)O)c1 (stereo not given) | . | 9.6 | . | . | .
CCOC(=O)NCc1ccc2c(c1)cc(C)n2C | . | 1.1 | . | . | .
Cc1ccccc1-c1nc(-c2ccc(NC(=O)c3ccc(Br)o3)cc2)no1 | 39.2 | -7.7 | 44.9 | -8.6 | 265.2*
N#C/C(=C\Nc1ccccn1)C(=O)C1CC1 | . | . | . | -17.2 | .
Nc1nc(-c2cccc(NS(=O)(=O)c3ccccc3)c2)cs1 | -3.0 | 2.7 | -0.8 | 12.1 | 122.1
Cc1ccc(-c2nc(NC(=O)CSc3nnnn3-c3ccccc3)ns2)cc1 | 15.1 | -2.7 | 15.3 | -5.8 | 219.2*
O=C(O)c1ccc2c(c1)[C@@H]1C=CC[C@@H]1[C@H](c1ccccn1)N2 | 85.8* | 6.3 | 68.3* | 31.7 | 21.0
COc1ccc(-c2nc(-c3ccc(Br)o3)no2)cc1 | 43.6 | 0.2 | 41.0 | -13.5 | 121.2
COc1ccc(OC)c(NC(=O)CSc2ncccc2C(=O)O)c1 | 26.5 | 2.3 | 3.8 | -0.9 | 80.1
Cc1c(C(=O)OCc2ccccc2)[nH]c2c1C(=O)CC(c1ccco1)C2 (stereo not given) | 56.4* | . | 55.1* | 2.3 | 89.5
Cc1cc(=O)oc2cc(O)c(CN(C)CC(=O)O)cc12 | . | . | . | -12.4 | .
